GRP78 ERSR act – inducers of ER stress response in human glioma cells; U87-MG GRP78 promoter luciferase reporter, 16 h; Potency, µM, for inactives: at the top dose activation, most hits filed as activators; hit rate 0.02% among 420,000; further: potency means the concentration at half of the fitted maximal effect; series mostly up to about 76 µM; % of control where 0% means no effect; nearly all actives have a fitted effect of over 35% in size
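ERSR induction read as luciferase luminescence (Bright-Glo, 10 min at room temperature) in stably transfected human U87-MG glioma cells exposed to compounds for 16 h, using GRP78 as sensor.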
N370S GC mod – N370S glucocerebrosidase modulation, Gaucher chaperone candidate | N370S GC spleen homogenate, 4MU-glucoside fluorescence | Potency, µM (highest dose often 59.4 µM), for inactives: top-dose activity change, negative = inhibition, actives largely listed as inhibitors | hit rate 0.092% among 330,000 | AID 2101;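 further: potency means the concentration at half of the fitted maximal effect; 0% = full enzyme activity and -100% = no enzyme basal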
Integrin act MD – activates integrin-mediated alleviation for muscular dystrophy; AID 624291; Potency, µM (top dose mostly 38.3 µM), for the others: at the top dose activation, actives largely listed as activators; alpha7betagal myoblasts, beta-gal FDG fluorescence, 48 h; hit rate 0.064% among 350,000;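 further: potency means the concentration at half of the fitted maximal effect; 100% = response of the positive control SU9516; nearly all actives have a fitted effect of over 60% in size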
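Alpha7betagal+/- myoblasts (passage 13) were plated 16-24 hr, then exposed to compounds (1:260 dilution of DMSO stock) for 48 hours at 37C. After MPER lysis, β-galactosidase reporter activity was read as FDG fluorescence (ex 480/em 540) after 30 minutes.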
Anesthetic bind – candidate novel general anesthetic via apoferritin binding. P02791. apoferritin/1-aminoanthracene competitive binding, fluorescence. hit rate 0.074% among 350,000. Potency, µM (titrated, usually from 77.5 µM), for the others: at the highest dose activity change, negative = displacement, actives largely listed as inhibitors; further: potency means the concentration at half of the fitted maximal effect; on the % scale 0 is the no-effect control and ±100 the full control effect; nearly all actives have a fitted effect of over 20% in size
Target sequence (P02791 2-175 limits assumed): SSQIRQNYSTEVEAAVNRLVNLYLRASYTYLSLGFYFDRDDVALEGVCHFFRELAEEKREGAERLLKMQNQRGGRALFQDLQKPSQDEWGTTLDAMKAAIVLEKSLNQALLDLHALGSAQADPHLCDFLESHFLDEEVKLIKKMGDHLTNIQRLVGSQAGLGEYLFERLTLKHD
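Steps: apoferritin (10 uM) was premixed with half-saturated 1-AMA in PBS, compounds were pin-transferred, plates stood 10 min at room temperature, fluorescence was read at 380/535 nm, and curves were fitted with a Hill equation.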
ClpP mod – qHTS Assay for Activators of ClpP. ATP-dependent Clp protease proteolytic subunit (Bacillus subtilis (strain 168)), P80244. purified B. subtilis ClpP, FRET peptide cleavage, 20 min. Potency, µM (titrated, usually from 57.5 µM), inactives show top-dose activity change, negative = active. hit rate 1.9% among 340,000. AID 651965, 2013; active means well fitted falling curve with a large enough effect; inconclusive means small, poorly fitted or top-dose-only effect; inactive means no such curve, though single readings can be large or run the other way; further: potency means the concentration at half of the fitted maximal effect; the source files actives as falling curves though it sought activators and does not explain the sign; nearly all actives have a fitted effect of over 65% in size
Target sequence (P80244 whole entry, looked up): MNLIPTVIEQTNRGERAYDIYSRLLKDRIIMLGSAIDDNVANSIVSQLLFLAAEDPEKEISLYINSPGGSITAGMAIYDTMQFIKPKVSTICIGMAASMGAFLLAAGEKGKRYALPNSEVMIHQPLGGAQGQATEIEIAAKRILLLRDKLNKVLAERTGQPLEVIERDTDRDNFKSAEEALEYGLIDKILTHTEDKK
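Buffer: 100 mM Tris/HCl pH8, 100 mM KCl, 0.05% low protease BSA, 2.5% glycerol, 0.01% Tween-20. ClpP 10 microg/mL final; 20 min RT; delta FRET normalized to ADEP and DMSO controls.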
CBFb-RUNX1 inh – CBF-beta/RUNX1 interaction disruption | Potency, µM (highest dose often 59.8 µM), for the others: at the highest dose activity, negative = inhibition, most hits filed as inhibitors | AlphaScreen CBFb-His/RUNX1-biotin binding, biochemical | Q01196+Q13951 | 230,000 tested, under 10 active; further: % of control where 0% means no effect
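Room-temperature protein-protein interaction test with 30 nM each of His-tagged CBF-beta and biotinylated RUNX1, 15 min with compound, then 90 min with nickel plus streptavidin beads. Signal read in AlphaScreen mode.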
Numbers without * were called inactive; [ ] = remark or other dose. Many of the other results were omitted from the sample, so hits are more common in it than they were. Unless noted, the call rests on the fitted dose curve; in most records, active means well fitted curve in the direction sought with a large enough effect; inconclusive means small, poorly fitted or top-dose-only effect, or another doubt; inactive means no such curve, though single readings can be large; an effect the other way counts as inactive or inconclusive.

How did COc1ccc(-c2csc3ncnc(Nc4ccc(OC)cc4OC)c23)cc1 do in these assays?
GRP78 ERSR act: -3.3%; Anesthetic bind: 189.6%; ClpP mod: 39.8µM*

Results for CCOC(=O)CNC(=O)CSc1nc2ncc(Br)cc2[nH]1 ?
GRP78 ERSR act: 0.6%; N370S GC mod: -5.0%; Integrin act MD: 12.6%; Anesthetic bind: -6.1%; ClpP mod: 15.8µM*; CBFb-RUNX1 inh: 7.2%

How did CC(=NNC(=S)N1CCCCC1)c1cccc(C)n1 do in these assays?
GRP78 ERSR act: -0.5%; Integrin act MD: -46.5%; ClpP mod: 25.1µM*

What do the screens show for `Cc1ccc(CN2CCOc3ccc(CN4CCC(O)(c5cccnc5)CC4)cc3C2)cc1`?
GRP78 ERSR act: -4.1%

Results for COC(=O)c1ccc(NC(=O)c2ccccc2OCC(=O)Nc2ccc(Br)cc2)cc1 ?
ClpP mod: 3.6%

What do the screens show for `O=C(O)c1ccc2nc(-c3ccccc3)c(-c3ccccc3)nc2c1`?
GRP78 ERSR act: -2.1%; N370S GC mod: inconclusive; Integrin act MD: -20.3%; Anesthetic bind: 1.1%; ClpP mod: 22.4µM*; CBFb-RUNX1 inh: 21.2%

What do the screens show for `COc1c(C(=O)Nc2ccc(Br)cn2)ccc2ccccc12`?
GRP78 ERSR act: 14.2%; N370S GC mod: 4.1%; Integrin act MD: -4.1%; Anesthetic bind: -13.4%; ClpP mod: -16.6%

How did COc1ccc(S(=O)(=O)n2ccc(-c3cnc(-c4ccccc4)s3)n2)cc1 do in these assays?
GRP78 ERSR act: 2.0%; N370S GC mod: -1.4%; Integrin act MD: -18.7%; Anesthetic bind: -15.0%; ClpP mod: 28.2µM*; CBFb-RUNX1 inh: 11.8%

How did CCN1CCN(C(=O)c2ccc3nc(-c4ccccc4)c(-c4ccccc4)nc3c2)CC1 do in these assays?
GRP78 ERSR act: -1.9%; N370S GC mod: -3.6%; Integrin act MD: -18.6%; Anesthetic bind: 3.1%; ClpP mod: 15.8µM*

Results for CCn1c(-c2ccccc2F)nc2cc(NC(C)=O)cc(C(=O)NCc3ncc(C)[nH]3)c21 ?
GRP78 ERSR act: -2.6%

How did COc1cc(OC)c2c(C)c(Cl)c(=O)oc2c1 do in these assays?
GRP78 ERSR act: -0.1%; N370S GC mod: inconclusive; Integrin act MD: 22.5%; Anesthetic bind: -2.7%; ClpP mod: 2.82µM*; CBFb-RUNX1 inh: 1.5%

How did COc1cc2c(cc1OC)-c1cc(N3CCCCCC3)nc(=O)n1CC2 do in these assays?
GRP78 ERSR act: -0.6%; N370S GC mod: 7.3%; Integrin act MD: -17.8%; Anesthetic bind: 5.8%; ClpP mod: 25.1µM*; CBFb-RUNX1 inh: 13.1%

How did COc1ccccc1N1CCN(C(=O)C(=O)c2c(C)n(C)c3ccccc23)CC1 do in these assays?
GRP78 ERSR act: -4.6%; N370S GC mod: -9.8%; Integrin act MD: -22.3%; Anesthetic bind: -15.1%; ClpP mod: -0.6%

Results for O=C1C(=O)C(c2ccc(O)cc2O)Oc2cc(O)cc(O)c21 (stereo not drawn) ?
GRP78 ERSR act: 2.8%; ClpP mod: -2.1%

What do the screens show for `Cc1ccc2cc(CNC(C)c3cccc4ccccc34)c(N3CCC(O)CC3)nc2c1` (stereo not drawn)?
GRP78 ERSR act: -3.3%

What do the screens show for `CCCCn1nc(NC(=O)CCC)c2cc3cc(OC)ccc3nc21`?
GRP78 ERSR act: 0.5%; N370S GC mod: -9.0%; Integrin act MD: -5.7%; Anesthetic bind: 42.0%; ClpP mod: 31.6µM*

What do the screens show for `Cc1nc(SCC(=O)NCc2ccco2)c2c3c(sc2n1)CCCC3`?
GRP78 ERSR act: -4.0%; N370S GC mod: 6.3%; Integrin act MD: -16.3%; Anesthetic bind: -17.4%; ClpP mod: -4.5%; CBFb-RUNX1 inh: 16.2%

What do the screens show for `COc1cccc(/C=C/c2cnc3ccccc3n2)c1OC`?
GRP78 ERSR act: -9.0%; ClpP mod: -17.5%

What do the screens show for `Cc1cc(C)c(C#N)c(N2CCCC(C(N)=O)C2)n1` (stereo not drawn)?
GRP78 ERSR act: -3.8%; N370S GC mod: -6.0%; Integrin act MD: -12.4%; Anesthetic bind: -9.7%; ClpP mod: 3.55µM*; CBFb-RUNX1 inh: 1.5%

What do the screens show for `CC1Cc2ccccc2N1c1ncnc(N)c1[N+](=O)[O-]` (stereo not drawn)?
GRP78 ERSR act: -3.3%; N370S GC mod: -1.1%; Integrin act MD: inconclusive; Anesthetic bind: -15.9%; ClpP mod: 0.5%; CBFb-RUNX1 inh: 1.6%

Results for CCOc1cc(C(=O)Nc2ccc3oc(-c4ccc(CC)cc4)nc3c2)cc(OCC)c1OCC ?
GRP78 ERSR act: -2.4%; Anesthetic bind: 4.0%; ClpP mod: -16.1%

Results for CC(CCC(C)[n+]1cccc(Br)c1)[n+]1cccc(Br)c1 (stereo not drawn) ?
GRP78 ERSR act: -1.7%; ClpP mod: -0.3%

How did CCN(CC)CCCNC(=O)c1ccc2c(=O)n(CCc3ccccc3)c(=O)[nH]c2c1 do in these assays?
GRP78 ERSR act: 0.2%; Anesthetic bind: -9.2%; ClpP mod: 4.4%

How did Cc1c(C(=O)Nc2ccc3oc(-c4cccnc4)nc3c2)oc2ccccc12 do in these assays?
GRP78 ERSR act: -1.9%; N370S GC mod: 21.6%; Integrin act MD: 1.2%; Anesthetic bind: inconclusive; ClpP mod: 8.91µM*; CBFb-RUNX1 inh: -5.7%

Results for COc1ccc(-c2cc(C(F)(F)F)n3nc(C(=O)O)nc3n2)cc1 ?
GRP78 ERSR act: -3.0%; N370S GC mod: -0.2%; Integrin act MD: -12.3%[7.66 µM]; Anesthetic bind: 50.8%; ClpP mod: -23.6%; CBFb-RUNX1 inh: 8.5%

What do the screens show for `CCS(=O)(=O)NCCc1cc2ccc(C)cc2[nH]c1=O`?
GRP78 ERSR act: -0.6%; N370S GC mod: 2.6%; Integrin act MD: -7.2%; Anesthetic bind: -6.3%; ClpP mod: 28.2µM*; CBFb-RUNX1 inh: -0.1%

What do the screens show for `Cc1nc(C)c(CC(=O)N2CCOc3ccc(CN4CCN(c5ccccn5)CC4)cc3C2)s1`?
GRP78 ERSR act: -4.6%

How did CCOC(=O)c1cc(C#N)c(N2CCCC2)nc1-c1ccccc1 do in these assays?
GRP78 ERSR act: 0.7%; N370S GC mod: 6.6%; Integrin act MD: -24.7%; Anesthetic bind: -13.1%; ClpP mod: 28.2µM*; CBFb-RUNX1 inh: inconclusive

Results for COc1ccc(-c2nc3ccncc3[nH]2)cc1OC ?
GRP78 ERSR act: 2.0%; N370S GC mod: 1.8%; Integrin act MD: -12.4%; Anesthetic bind: -6.4%; ClpP mod: 28.2µM*; CBFb-RUNX1 inh: 1.2%

What do the screens show for `CN1CCc2c(sc3c2C(=O)NC(c2ccccn2)N3)C1` (stereo not drawn)?
GRP78 ERSR act: -3.1%; N370S GC mod: 8.9%; Integrin act MD: -11.2%; Anesthetic bind: 89.9%; ClpP mod: 15.8µM*; CBFb-RUNX1 inh: 13.4%
